Results as given in ChEMBL document CHEMBL3988442, “University of Dundee, Small-Polar-MMV Screening Library” (2021).
Among all 48,000 compounds or so, about 13,000 (27%) showed an effect of 50% or more. The list shows a part of the results.

tested on: Wolbachia pipientis; assay: Anti-Wolbachia Cell-Based Screen; assay type: functional; design: scale not given: in the data most compounds retested in dose-response had high values; conditions: 5 µM

Compound	Percent Effect [%]
CNC(=O)[C@H]1C[C@@H]2CN(S(=O)(=O)c3ccc(C)c(F)c3)C[C@@H]2N1C.O=C(O)C(F)(F)F	-6.907
Cc1cccc2c1nc1n2[C@@H](CNC(=O)c2cnccn2)COC1	-0.5308
O=C(Cc1ccccn1)N1CCN(C(=O)CC2CCCC2)CC1	111.6
CN1CCN(CC2(O)CCN(C(=O)CCc3ccccc3F)C2)CC1 (stereo not given)	132.9
O=C1CC2(CCN(Cc3ccoc3)CC2)CN1Cc1cc(F)cc(F)c1	87.88
O=C(NCCNc1ncccn1)NCCSC(F)(F)F	-9.16
CC(C)OCc1ccc(CNC(=O)CC(F)(F)F)cc1	28.04
Cc1ccccc1-n1ccc2nc(N3CCCC3)ncc2c1=O	-4.338
O=C(O)C(F)(F)F.c1cnc(N2CCO[C@H]3CN(Cc4cc[nH]n4)C[C@H]32)cn1	-10.59
CC(C)c1csc(C2CCCN(C(=O)Cn3ccccc3=O)C2)n1 (stereo not given)	-10.1
CCc1ccc(C2CCCCCN2C(=O)CNC(=O)NC2CC2)o1 (stereo not given)	-27.64
COc1ccc(NC(=O)CCn2nc(-c3cccs3)oc2=O)cc1OC	106
COC(=O)C1CN(Cc2ccc(-c3ccncc3)cc2F)C[C@@H](C)O1 (stereo not given in full)	4.503
Cc1nc(C)n(CC2CN(CC(=O)NC3CCCC3)CCO2)n1 (stereo not given)	112.4
CCn1nc(C)c(CCN2CC3(CCOC3)CCC2=O)c1C (stereo not given)	-24.96
O=C(C1CCC1)N1CCC2(CCN(Cc3cccc(F)c3)CC2)CC1.O=C(O)C(F)(F)F	18.44
COCCOc1ccc(NC(=O)N2CCCC2c2cccs2)cn1 (stereo not given)	-5.356
CCn1ccnc1CN(C)Cc1nc(CCC(C)C)no1	-3.993
Cc1nc(CCCNC(=O)c2cc(F)ccc2O)n[nH]1	85.21
CC1COc2ccccc2N1C(=O)c1ccc(=O)n(C)c1 (stereo not given)	-18.38
CC(NC(=O)Cc1cccs1)c1nnc2n1CCC2 (stereo not given)	95.59
CCOc1ncccc1NC(=O)N1CCOCC1C (stereo not given)	-9.997

Compound	Percent Effect [%]
Cc1nc(N2CCCC2)nc2c1CCN(Cc1ccoc1)CC2.O=C(O)C(F)(F)F	6.139
CCCN1CCc2nc(N3CCOCC3)nc(NC(C)C)c2C1	-9.413
CCc1csc(C2CCCN(C(=O)c3cnc[nH]3)C2)n1 (stereo not given)	106.6
O=C(NC1CCC1)[C@@H]1CCO[C@@H]2CCN(C3CCCC3)C[C@H]21.O=C(O)C(F)(F)F	-6.007
COCCOC(=O)N1CCC(c2nccn2CC2CC2)CC1	0.7863
CC(NC(=O)N(C)Cc1ccsc1)c1ccc2c(c1)NC(=O)CO2 (stereo not given)	-9.283
O=C(CCc1ccncc1)N1CCc2c(ncnc2N2CCOCC2)C1	-13.92
COc1cc(/C=C/c2ncc(C(=O)O)s2)cc(Cl)c1O	10.97
CCNC(=O)c1cc(OC)c(OC)cc1N(C)S(C)(=O)=O	-20.94
Cc1cnn(CC2CCCCN2c2ncnc3ccccc23)c1 (stereo not given)	-9.464
Cc1cc(CN2CCN(CC(O)c3ccccc3)CC2)no1 (stereo not given)	-10.98
O=C(c1ccno1)N1C[C@@H](F)[C@@H](OCc2nc3ccccc3o2)C1	6.473
CCCc1nn(Cc2ccc(Br)s2)c(=O)o1	114.1
c1ccc(C2CN(C3CC3)CC3(CCN(Cc4ncc[nH]4)CC3)C2)cc1 (stereo not given)	-18.37
COc1ccc(CCN2CC(c3nc(CSC)no3)CCC2=O)cc1 (stereo not given)	-1.637
Cc1ccc(C(=O)N2CCC3(CCN3c3ncccn3)C2)cn1.O=C(O)C(F)(F)F (stereo not given)	98.39
CC(C)c1ccc(CCC(=O)N(C)C2CCN(C)C2=O)cc1 (stereo not given)	-1.182
CC(C)(C)c1nccc(N2CCN(C3CCS(=O)(=O)C3)CC2)n1 (stereo not given)	-14.65
CC1(c2nccs2)CCN(C(=O)CC2CCOCC2)CC1	133.3
CCn1nc(C(=O)N2CCCC2c2noc(C)n2)ccc1=O (stereo not given)	2.469
CCc1cc(NCCNC(C)=O)nc(N2CCCC2)n1	3.61
Cc1cc(C)n(CC2CN(Cc3nc(-c4ccoc4)no3)CCO2)n1 (stereo not given)	9.322

Compound	Percent Effect [%]
O=C(C1CC=CC1)N1CC[C@@H]2O[C@@H](COCC3CCOCC3)CC[C@@H]21	-9.606
CCc1nnc(CN2CCN(c3cccc(OC)c3)C(=O)C2)o1	104.5
O=C(CN1CCSCC1c1ccccc1)N1CCCC1 (stereo not given)	-1.528
CS(=O)(=O)c1nnc(NC(=O)CCc2cccs2)[nH]1	5.426
COCc1ccccc1C(=O)NCC(c1c(F)cccc1F)N(C)C (stereo not given)	-0.8203
Cc1n[nH]c(C2CN(C(=O)c3cnc[nH]3)CCO2)n1 (stereo not given)	-6.3
CNc1ccc(CC2CCCN(C(=O)c3cnccn3)C2)nn1 (stereo not given)	132.6
COc1c(CNCc2ccccc2CN2CCOCC2)c(C)nn1C	9.735
CC(C)CCC1=NC2(CCN(C(=O)CN3CCCC3=O)CC2)C(=O)N1	0.2617
Cc1ccc(C(C(=O)N(C)CCc2cn[nH]c2)N(C)C)cc1 (stereo not given)	3.285
CCOCC(O)CN1CCN(C(=O)c2cc(C)ccc2F)CC1 (stereo not given)	114.4
CC(C)Nc1cccc(C(=O)NCC(O)c2ccc(F)cc2F)c1 (stereo not given)	1.201
O=C(CCCn1cncn1)N1CCC2(CCCN(C3CCCC3)C2=O)C1 (stereo not given)	-21.81
CCOCC1CC2(CCN(C(=O)c3ccccc3F)CC2)CO1 (stereo not given)	-17.98
C[C@@H]1CN(C2(C(=O)N(C)C)Cc3ccccc3C2)C[C@H](C)O1	1.411
COCC1CN(CC2CC2)Cc2ncn(CC3CC3)c21 (stereo not given)	123
CC[C@@H](CO)NC(=O)c1cc(COc2ccc(OC)cc2Cl)[nH]n1	-9.741
CCNc1cc2c(nn1)CCN(C(=O)c1cc3nc(C)ccc3o1)C2	0.3764
Cc1cccc2[nH]c(C3CCCN(Cc4ccc(CO)o4)C3)nc12 (stereo not given)	-5.911
CNC(=O)c1cccc(NC(=O)NC(C)CCc2cccn2C)c1C (stereo not given)	-20.84
O=C(NCCc1nc(-c2cccnc2)no1)c1ccc(C2CCCO2)s1 (stereo not given)	9.289
